Experimental data: PubChem BioAssay AID1159580 (chemical genetic matrix, 2015)
The whole screen tested about 5,500 compounds, of which about 2,000 (36%) were called active. Roughly 18% stayed inconclusive and do not appear here. Cut-off read from the data, not from the text of the source: active = normalized growth mostly below about 0.91 (no sharp cut-off); inconclusive = no clear call, values can overlap the other calls; inactive = mostly above about 0.92. The list shows a part of the results.

Assay: chemical genetic growth profiling, strain panel (AID 1159580);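 note: tested at 20 µM; growth read once vehicle control cultures reached saturation at 30 °C; 1 = growth at the plate median or of vehicle wells; lower values mean less growth of the strain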
Details: growth OD

Measured: normalized growth

O=C(O)CCCCC1CCSS1 (configuration not stated)
active: S. cerevisiae deletion strains, locus YLR262C, strain YPT6 (second series), active compounds read low 0.839
inactive: S. cerevisiae deletion strains, locus YJR075W, strain HOC1, active compounds read low 1 | S. cerevisiae deletion strains, locus YKL009W, strain mrt4, active compounds read low 0.978 | S. cerevisiae deletion strains, locus YKL068W, active compounds read low 1.01 | S. cerevisiae deletion strains, locus YKL085W, strain MDH1 (second series), active compounds read low 0.996 | S. cerevisiae deletion strains, locus YKL085W, strain MDH1, active compounds read low 0.996 | S. cerevisiae deletion strains, locus YKL160W, strain elf1, active compounds read low 0.988 | S. cerevisiae deletion strains, locus YKL190W, strain CNB1, active compounds read low 0.989 | S. cerevisiae deletion strains, locus YKR001C, strain vps1, active compounds read low 0.954 | S. cerevisiae deletion strains, locus YKR026C, strain gcn3, active compounds read low 0.965 | S. cerevisiae deletion strains, locus YKR091W, strain srl3, active compounds read low 0.982 | S. cerevisiae deletion strains, locus YLL001W, strain dnm1, active compounds read low 0.95 | S. cerevisiae deletion strains, locus YLL026W, active compounds read low 0.946 | S. cerevisiae deletion strains, locus YLL041C, strain sdh2, active compounds read low 0.976 | S. cerevisiae deletion strains, locus YLR027C, strain aat2, active compounds read low 0.973 | S. cerevisiae deletion strains, locus YLR039C, strain RIC1, active compounds read low 0.943 | S. cerevisiae deletion strains, locus YLR058C, strain SHM2, active compounds read low 0.968 | S. cerevisiae deletion strains, locus YLR102C, strain apc9, active compounds read low 0.984 | S. cerevisiae deletion strains, locus YLR113W, strain HOG1, active compounds read low 0.961 | S. cerevisiae deletion strains, locus YLR221C, strain rsa3, active compounds read low 0.963 | S. cerevisiae deletion strains, locus YLR258W, strain gsy2, active compounds read low 0.933 | S. cerevisiae deletion strains, locus YLR262C, strain YPT6, active compounds read low 0.969 | S. cerevisiae deletion strains, locus YLR268W, strain sec22, active compounds read low 1.06 | S. cerevisiae deletion strains, locus YLR320W, strain mms22, active compounds read low 0.98 | S. cerevisiae deletion strains, locus YLR330W, strain CHS5, active compounds read low 0.966 | S. cerevisiae deletion strains, locus YLR342W, strain FKS1 (second series), active compounds read low 0.945 | S. cerevisiae deletion strains, locus YLR342W, strain FKS1, active compounds read low 0.979 | S. cerevisiae deletion strains, locus YLR357W, strain rsc2, active compounds read low 0.901 | S. cerevisiae deletion strains, locus YLR370C, strain arc18, active compounds read low 0.986 | S. cerevisiae deletion strains, locus YLR371W, strain rom2, active compounds read low 0.973 | S. cerevisiae deletion strains, locus YLR384C, strain iki3, active compounds read low 0.977 | S. cerevisiae deletion strains, locus YLR418C, strain cdc73, active compounds read low 0.979 | S. cerevisiae deletion strains, locus YML016C, strain PPZ1, active compounds read low 0.982 | S. cerevisiae deletion strains, locus YML032C, strain rad52, active compounds read low 0.993 | S. cerevisiae deletion strains, locus YML120C, strain ndi1, active compounds read low 0.937 | S. cerevisiae deletion strains, locus YML124C, strain tub3, active compounds read low 0.98 | S. cerevisiae deletion strains, locus YMR058W, strain fet3, active compounds read low 0.968 | S. cerevisiae deletion strains, locus YMR078C, strain ctf18, active compounds read low 0.979 | S. cerevisiae deletion strains, locus YMR125W, strain sto1, active compounds read low 0.981 | S. cerevisiae deletion strains, locus YMR129W, active compounds read low 0.937 | S. cerevisiae deletion strains, locus YMR205C, strain PFK2, active compounds read low 0.921 | S. cerevisiae deletion strains, locus YMR223W, strain ubp8, active compounds read low 0.948 | S. cerevisiae deletion strains, locus YMR231W, strain pep5, active compounds read low 0.955 | S. cerevisiae deletion strains, locus YMR263W, strain SAP30, active compounds read low 0.981 | S. cerevisiae deletion strains, locus YMR307W, strain GAS1, active compounds read low 1.02 | S. cerevisiae deletion strains, locus YNL067W, strain RPL9B, active compounds read low 1.01 | S. cerevisiae deletion strains, locus YNL071W, strain lat1, active compounds read low 0.973 | S. cerevisiae deletion strains, locus YNL128W, strain TEP1, active compounds read low 0.962 | S. cerevisiae deletion strains, locus YNL153C, strain GIM3, active compounds read low 1 | S. cerevisiae deletion strains, locus YNL183C, strain NPR1, active compounds read low 0.842 | S. cerevisiae deletion strains, locus YNL209W, strain ssb2, active compounds read low 0.986 | S. cerevisiae deletion strains, locus YNL233W, strain BNI4, active compounds read low 1.01 | S. cerevisiae deletion strains, locus YNL248C, strain rpa49, active compounds read low 0.979 | S. cerevisiae deletion strains, locus YNL250W, strain rad50, active compounds read low 0.979 | S. cerevisiae deletion strains, locus YNL271C, strain bni1, active compounds read low 0.976 | S. cerevisiae deletion strains, locus YNL298W, strain CLA4, active compounds read low 0.928 | S. cerevisiae deletion strains, locus YNL307C, strain MCK1, active compounds read low 0.983 | S. cerevisiae deletion strains, locus YNL322C, strain KRE1 (second series), active compounds read low 0.97 | S. cerevisiae deletion strains, locus YNL322C, strain KRE1, active compounds read low 0.985 | S. cerevisiae deletion strains, locus YNR049C, strain mso1, active compounds read low 0.97 | S. cerevisiae deletion strains, locus YNR052C, strain pop2, active compounds read low 0.999 | S. cerevisiae deletion strains, locus YOL006C, strain TOP1, active compounds read low 1.04 | S. cerevisiae deletion strains, locus YOL012C, strain htz1 0.885 | S. cerevisiae deletion strains, locus YOL147C, strain pex11, active compounds read low 0.975 | S. cerevisiae deletion strains, locus YOR001W, strain rrp6, active compounds read low 0.962 | S. cerevisiae deletion strains, locus YOR061W, strain CKA2, active compounds read low 0.97 | S. cerevisiae deletion strains, locus YOR069W, strain VPS5, active compounds read low 0.986 | S. cerevisiae deletion strains, locus YOR070C, strain gyp1, active compounds read low 0.979 | S. cerevisiae deletion strains, locus YOR080W, strain dia2, active compounds read low 0.962 | S. cerevisiae deletion strains, locus YOR083W, strain WHI5, active compounds read low 0.989 | S. cerevisiae deletion strains, locus YOR106W, strain vam3, active compounds read low 0.957 | S. cerevisiae deletion strains, locus YOR136W, strain idh2, active compounds read low 0.969 | S. cerevisiae deletion strains, locus YOR144C, strain elg1, active compounds read low 0.973 | S. cerevisiae deletion strains, locus YOR184W, strain ser1, active compounds read low 0.973 | S. cerevisiae deletion strains, locus YOR231W, strain MKK1, active compounds read low 0.892 | S. cerevisiae deletion strains, locus YOR265W, strain rbl2, active compounds read low 0.973 | S. cerevisiae deletion strains, locus YOR270C, strain vph1, active compounds read low 1.02 | S. cerevisiae deletion strains, locus YOR290C, strain snf2, active compounds read low 0.91 | S. cerevisiae deletion strains, locus YOR316C, strain cot1, active compounds read low 0.986 | S. cerevisiae deletion strains, locus YPL051W, strain arl3, active compounds read low 0.981 | S. cerevisiae deletion strains, locus YPL055C, strain LGE1, active compounds read low 1 | S. cerevisiae deletion strains, locus YPL078C, strain atp4, active compounds read low 0.99 | S. cerevisiae deletion strains, locus YPL106C, strain sse1, active compounds read low 0.965 | S. cerevisiae deletion strains, locus YPL240C, strain hsp82, active compounds read low 0.97 | S. cerevisiae deletion strains, locus YPL241C, strain CIN2, active compounds read low 0.98 | S. cerevisiae deletion strains, locus YPL256C, strain CLN2, active compounds read low 0.94 | S. cerevisiae deletion strains, locus YPR119W, strain clb2, active compounds read low 0.977 | S. cerevisiae deletion strains, locus YPR141C, strain kar3, active compounds read low 0.985 | S. cerevisiae deletion strains, locus YPR163C, strain tif3, active compounds read low 0.989 | S. cerevisiae deletion strains, locus YPR167C, strain met16, active compounds read low 0.988 | S. cerevisiae deletion strains, strain wtn01, active compounds read low 1 | S. cerevisiae strains, strain wild type, active compounds read low 0.978
